Mtb hypoxia inh: PubChem AID 1159583 | fluorescence inhibition, % (concentration not given with the values) | M. tuberculosis hypoxia-regulated fluorescent reporter, fluorescence | 300,000 tested, 0.1% active; in the data active = fluorescence inhibition mostly above about 23%, no sharp cut-off; inactive = mostly below about 17%
Yp Topo-I inh: Yersinia pestis topoisomerase I inhibitors, primary screen, biochemical, cleavage product accumulation, plate reader, single point. Y. pestis Topo-I cleavage product accumulation. activity, % at 10 µM. 360,000 tested, 0.064% active. AID 504884, 2011; in the data active = activity above about 50%, passing the limit was not always enough
PrP 5UTR inh: inhibition of PrP 5' UTR reporter expression | cell-based PrP 5' UTR mRNA reporter, plate reader | inhibition, % (concentration not given with the values) | 340,000 tested, 0.35% active | AID 488862, 2010; in the data active = inhibition above about 52%; also: 0 = median of the neutral control wells
Mtb FBA inh: Mtb FBA enzyme inhibitors, primary screen, biochemical, fluorescence, strain H37Rv | Fructose-bisphosphate aldolase (Mycobacterium tuberculosis (strain ATCC 25618 / H37Rv)), … | inhibition, % at 1 µM | 360,000 tested, 2.3% active | AID 588726, 2011 | purified M. tuberculosis FBA, fluorescence read-out;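 also: 0% = vehicle and 100% = reference inhibitor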
Target sequence (P9WQA3 whole entry, looked up): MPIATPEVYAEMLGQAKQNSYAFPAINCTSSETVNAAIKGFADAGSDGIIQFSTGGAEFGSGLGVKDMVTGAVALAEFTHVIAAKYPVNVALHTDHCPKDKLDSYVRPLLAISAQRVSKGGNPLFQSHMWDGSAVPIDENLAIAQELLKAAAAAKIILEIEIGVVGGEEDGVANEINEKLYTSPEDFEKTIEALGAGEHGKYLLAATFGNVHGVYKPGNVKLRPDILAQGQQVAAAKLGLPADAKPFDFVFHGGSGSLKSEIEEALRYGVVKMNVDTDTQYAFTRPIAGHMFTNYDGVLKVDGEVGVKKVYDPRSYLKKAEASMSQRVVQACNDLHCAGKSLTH
PrPC TRFRET: inhibitors of human cell surface prion protein PrPC, primary screen, cell-based, TR-FRET. Major prion protein (Homo sapiens), P04156. TR-FRET read-out. inhibition, % at 13.8 µM. 370,000 tested, 0.43% active. AID 720596, 2013; in the data active = inhibition above about 24%; also: 0% = median of the test wells and 100% = reference compound wells
GDH-TPI counter-1: GDH-TPI coupling enzyme inhibitors, primary screen, artefact control for M. tuberculosis FBA inhibitor project, biochemical, absorbance, full deck; GDH-TPI coupled enzyme counterscreen, NADH absorbance; inhibition, % at 4.8 µM; 360,000 tested, 1.2% active; AID 588335, 2011; in the data active = inhibition above about 30%;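 also: 0% = DMSO wells and 100% = wells lacking the enzyme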
Mtb FBA confirm: M. tuberculosis aldolase blockers, biochemical, fluorescence, strain H37Rv, confirmation; shares compounds with Mtb FBA inh; purified M. tuberculosis FBA, fluorescence read-out; inhibition, % at 1 µM; 5,600 tested, 78% active;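 also: 0% = vehicle wells and 100% = reference inhibitor wells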
GDH-TPI counter-2: GDH-TPI coupling enzyme inhibitors, artefact control for M. tuberculosis FBA inhibitor project, biochemical, fluorescence, high throughput; shares compounds with Mtb FBA inh; GDH-TPI coupled enzyme counterscreen; inhibition, % at 1 µM; 5,600 tested, 81% active; AID 652141, 2013; in the data active = inhibition above about 10%
The depositor's hits bear a star; nt = no result given; + = active, no number. This is a sample that favours compounds with a hit; in the whole collection about 3.8% have one here. Rule as the data show it, unless noted: active = inhibition above about 27%; inactive = the rest.

SMILES	Mtb hypoxia inh	Yp Topo-I inh	PrP 5UTR inh	Mtb FBA inh	PrPC TRFRET	GDH-TPI counter-1	Mtb FBA confirm	GDH-TPI counter-2
Cc1ccc2[nH]c3c(c2c1)CCNC3=O	5	8	-6	75*	6	11	113*	93*
Oc1ccc(/C=N/n2cc(-c3ccccc3)[nH]c2=S)cc1	nt	-4	17	42*	-6	17	137*	117*
CC(C)[C@H](NC(=O)C1CCCC1)C(=O)N1CCC[C@H]1C(=O)NCc1ccccc1	nt	nt	nt	nt	3	nt	nt	nt
CC1CC(NC(=O)c2cc3c(=O)n4ccccc4nc3n2C)CC(C)(C)C1 (stereo unspecified)	-3	-6	-9	72*	-2	7	71*	62*
COc1ccc2[nH]c3c(N4CCN(Cc5ccc6c(c5)OCO6)CC4)ncnc3c2c1	5	-11	-3	35*	-1	17	79*	53*
C(=C\c1ccc2nncn2c1)/c1ccccc1	nt	-4	nt	50*	-5	13	11	-3
COC(=O)c1cnn2c1C(=O)N(Cc1cccs1)CC2	0	-3	-11	5	7	-3	nt	nt
CC(C)(C)NC(=O)c1nc2nc(-c3ccccc3)cc(C(F)(F)F)n2n1	13	-3	-6	32*	-4	1	91*	62*
Cc1ccc2nc(N3CCN(C(=O)CCCC(=O)O)CC3)nc(-c3ccccc3)c2c1	-14	4	3	32*	4	10	73*	38*
Cc1nc(C(=O)O)cc2c1[nH]c1ccccc12	nt	8	-7	85*	-1	15	+	+
CCC1(CC)Cc2ccccc2-c2nc(NCCCO)[nH]c(=O)c21	1	17	-18	59*	4	8	+	+
CCN1C(=O)C2C(c3ccc(-c4ccc(Cl)c(Cl)c4)c(OC)c3)N[C@@](Cc3ccccc3)(C(=O)OC)C2C1=O (stereo partly specified)	19	nt	nt	nt	nt	nt	nt	nt
CC(C)CNC(=S)N(CCCO)Cc1cc2cc3c(cc2[nH]c1=O)OCO3	12	4	-27	33*	-1	21	148*	98*
CCN(CC)C(=O)COc1ccc(C(C)=NNc2ncc(Cl)cc2Cl)cc1	4	nt	nt	nt	nt	nt	nt	nt
CCOc1ccc(NC(=O)CN(C)C(=O)c2cc(-c3ccco3)nc3ccccc23)cc1OCC	-11	-1	-18	62*	-19	15	+	+
Cc1ccc(-c2nc3cc(N)ccc3o2)cc1	-5	-10	-10	11	12	20	nt	nt
Cc1cccc(NS(=O)(=O)Cc2ccccc2)n1	nt	-4	-8	66*	-2	10	66*	54*
COc1ccc(-c2c(C#Cc3ccsc3)c3cc(-c4ccc5c(c4)OCO5)ccc3n2C)cc1	18	-3	-18	3	7	11	nt	nt
COC(CNC(=O)Cc1c(C)nc2c(-c3ccccc3)c(C)nn2c1C)OC	8	-16	-43	-12	0	-2	nt	nt
Cc1nc(C(=O)NCCCO)cc2c1[nH]c1ccccc12	5	0	-32	19	-2	6	nt	nt
CCN1C(=O)CSc2ccc(C(=O)NCc3ccco3)cc21	8	6	-10	2	-6	6	nt	nt
COCCn1nnnc1CN(Cc1cc2cc(OC)c(OC)cc2[nH]c1=O)C1CCCC1	13	3	-13	39*	-9	4	73*	70*
Cc1csc2ncc(C(=O)NC(C)c3ccccc3)c(=O)n12 (stereo unspecified)	-7	6	-32	63*	3	22	199*	159*
O=c1cc(C(F)F)oc2c1ccc1ccccc12	7	-7	-27	31*	3	17	59*	46*
Cc1cccn2c(=O)c3cc(C(=O)N4CCN(C(=O)c5ccco5)CC4)n(C)c3nc12	-85	2	-10	81*	-6	26	+	+
SMILES	Mtb hypoxia inh	Yp Topo-I inh	PrP 5UTR inh	Mtb FBA inh	PrPC TRFRET	GDH-TPI counter-1	Mtb FBA confirm	GDH-TPI counter-2
CC(C)NC(=O)c1ccc2c(=O)n(CC3CCCO3)c(=S)[nH]c2c1 (stereo unspecified)	-7	5	-21	0	-1	6	nt	nt
COc1ccccc1C1CN(c2ccc(F)cc2F)N=C1c1cccs1 (stereo unspecified)	2	2	-13	83*	10	10	177*	132*
COc1ccc2nc(NC(N)=NC(=S)Nc3ccc(C)c(C)c3)nc(C)c2c1	-3	nt	nt	nt	nt	nt	nt	nt
Cc1c(OC(C)C(=O)NCc2ccccn2)ccc2c3c(c(=O)oc12)CCCC3 (stereo unspecified)	8	27	-17	68*	3	3	3	1
O=c1[nH]c(N/N=C/c2ccccc2)nc2ccccc12	nt	7	-120	56*	3	15	-5	-5
COc1ccc(-c2oc3ncnc(NCCCN4CCOCC4)c3c2-c2ccc(OC)cc2)cc1	13	7	-11	108*	6	14	+	+
COc1ccc(C2CC(=O)C=C(c3ccc(-c4ccccc4)cc3)C2)cc1OC (stereo unspecified)	2	nt	nt	nt	nt	nt	nt	nt
CCN(Cc1ccccc1)S(=O)(=O)c1cc2[nH]c(=O)c(=O)[nH]c2cc1C	nt	1	6	28*	-8	20	155*	111*
O=C(COC(=O)c1cc(=O)[nH]c2ccccc12)NC1CCCC1	14	4	-16	6	0	3	nt	nt
O=C(Nc1nccs1)c1ccccc1N=Cc1ccccc1	nt	-3	-35	87*	0	11	-2	4
Cc1ccc(-c2cc3nc(C)cc(C)n3n2)cc1	-7	-6	-75	9	0	-5	nt	nt
COCc1cc(C)nc(NCCc2ccccc2)c1C#N	nt	0	-27	72*	4	6	+	182*
COc1cc(NC(=O)CSc2nc3cc(C)ccc3cc2C)c(C(=O)O)cc1OC	-1	6	-24	27*	23	7	45*	25*
Cc1ccc(CNC(=S)Nc2ccc3c(c2)c(=O)n(C)n3Cc2cccc(C(F)(F)F)c2)cc1	nt	14	nt	36*	17	13	141*	101*
O=c1cc(-c2ccccc2)[nH]c2nc3ccccc3n12	24	-1	-47	51*	1	16	+	+
CCOC(=O)C1C2COc3ccccc3C2N2C(=O)N(c3ccc(C(F)(F)F)cc3)C(=O)[C@]12C (stereo partly specified)	-1	nt	nt	nt	nt	nt	nt	nt
CCN1C(=O)C2C(c3ccc(C)cc3)N3C(=O)N(c4cccc(F)c4)C(=O)[C@@]3(CC)C2C1=O (stereo partly specified)	4	nt	nt	nt	nt	nt	nt	nt
CC(C)(OC(=O)c1cccs1)c1cc2ccccc2c(=O)o1	12	7	-11	3	1	8	nt	nt
COC(=O)C1=C(c2ccc(F)cc2OCc2ccccc2)CC2CCC1N2C(=O)NCc1ccc(Cl)cc1 (stereo unspecified)	4	nt	nt	nt	nt	nt	nt	nt
